Test results as given in PubChem BioAssay (Tox21).
Results filed as inconclusive are left out. Active and inactive are the calls of the source. Unless noted, the call rests on the fitted dose curve; in most records, active means well fitted curve in the direction sought with a large enough effect in the repeat runs; inconclusive means weak or mixed curves; inactive means no such curve, though single readings can be large; an effect the other way counts as inactive or inconclusive.

Tests used:
[1] = A CellTox Green Cytotoxicity Assay to monitor cytotoxicity in HepG2 cells - 8 hour (AID 1224890); further: nearly all actives have a fitted effect of over 45% in size
How it was run: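 Real-time, homogeneous cytotoxicity readout: dead-cell DNA staining by CellTox Green in HepG2 monolayers, fluorescence measured at timed intervals up to 40 h of continuous compound exposure.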

[2] = qHTS assay to identify small molecule antagonists of the estrogen receptor alpha (ER-alpha) signaling pathway using the BG1 cell line in the presence of 0.1 nM 17-beta-estradiol - cell viability counter screen (AID 1259241); further: nearly all actives have a fitted effect of over 40% in size
How it was run: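 Viability in VM7Luc4E2 cells after 22 hr compound exposure under 0.1 nM 17beta-estradiol stimulation, by CellTiter-Fluor.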

[3] = qHTS assay to identify small molecule antagonists of the androgen receptor (AR) signaling pathway using the MDA cell line in the presence of 0.5 nM R1881 - cell viability counter screen (AID 1259242); further: nearly all actives have a fitted effect of over 45% in size; further: potency means the concentration at half of the fitted maximal effect
How it was run: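 Cytotoxicity toward MDA-kb2 cells is measured by CellTiter-Fluor live-cell protease fluorescence after 16 hr compound exposure at 37C in the presence of 0.5 nM R1881 stimulator.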

[4] = biological target: Estrogen receptor (Homo sapiens) (UniProt P03372); experiment: qHTS assay to identify small molecule antagonists of the estrogen receptor alpha (ER-alpha) signaling pathway using the BG1 cell line in the presence of 0.1 nM 17-beta-estradiol (AID 1259244); further: nearly all actives have a fitted effect of over 50% in size; further: potency means the concentration at half of the fitted maximal effect
How it was run: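 After 5 days in hormone-depleted medium (charcoal-stripped serum, no phenol red), VM7Luc4E2 cells were seeded, incubated 24 h, then co-treated with compound and 0.1 nM (final) estradiol for 22 h before luminescence detection.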

[5] = qHTS assay to identify small molecule phospholipidosis (PLD) inducers (AID 1259344; active means well fitted curve in the direction sought with a large enough effect; an effect the other way counts as inactive or inconclusive)
How it was run: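 HepG2 cells, 900/well, treated with compound plus LipidTOX Red for 24 h at 37 C; amiodarone positive and DMSO negative controls. Fixed with paraformaldehyde/Hoechst, then high-content imaging scored LipidTOX pit count and integrated intensity per well and per cell.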

[6] = qHTS assay to identify small molecule HDAC inhibitors - cell viability counter screen (AID 1259365); further: nearly all actives have a fitted effect of over 50% in size; further: potency means the concentration at half of the fitted maximal effect
How it was run: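 Cytotoxicity was gauged in wild-type HCT-116 cells after a brief 2hr treatment with DMSO-dissolved compounds at 37C and 5% CO2, using CellTiter-Glo luminescence developed for 30min at room temperature.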

[7] = qHTS assay to identify small molecule agonists of the sonic hedgehog signaling (Shh) pathway - cell viability counter screen (AID 1259366); further: nearly all actives have a fitted effect of over 50% in size; further: potency means the concentration at half of the fitted maximal effect
How it was run: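 Stable Gli1-Luc NIH/3T3 clone, 2,000 cells/well. Compound exposure 24hr at 37C. Read-out: CellTiter-Fluor fluorescence.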

[8] = qHTS assay to identify small molecule antagonists of the sonic hedgehog signaling (Shh) pathway - cell viability counter screen (AID 1259367); further: nearly all actives have a fitted effect of over 55% in size; further: potency means the concentration at half of the fitted maximal effect
How it was run: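 NIH/3T3-derived Gli1-Luc reporter cells, 2,000/well, plated 4 hr before compound addition, then stimulated with conditioned medium for 24 hr at 37C. Viability measured in the same wells by CellTiter-Fluor fluorescence, reagent added at 23 hr for 1 hr.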

[9] = qHTS assay to identify small molecule agonists of the sonic hedgehog signaling (Shh) pathway (AID 1259368; calls by dose curve;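 further: NIH/3T3-derived 3T3Gli1-Luc cells carrying a stable Gli1-driven firefly luciferase reporter; series mostly up to about 92 µM; nearly all actives have a fitted effect of over 15% in size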)
How it was run: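 Steps: seed 3T3 Gli1-Luc cells, incubate 4 hr at 37 C, pin-transfer compounds in DMSO alongside a positive control, incubate 24 hr, add luciferase detection reagent, wait 30 min at room temperature, read luminescence.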

[10] = qHTS assay to identify small molecule agonists of the androgen receptor (AR) signaling pathway in the presence of an antagonist - cell viability counter screen (AID 1259379); further: nearly all actives have a fitted effect of over 25% in size; further: potency means the concentration at half of the fitted maximal effect
How it was run: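 Fluorescence from CellTiter-Fluor, added after 15 hr and read 1 hr later, gave cell viability. Cells were MDA-kb2 exposed to compounds (15 concentrations) in the presence of 3.0uM nilutamide at 37C, 0% CO2.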

[11] = qHTS RealTime-Glo MT Cell Viability Assay in HepG2 cells - 0 hour (AID 1224889); further: nearly all actives have a fitted effect of over 50% in size
How it was run: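 Cell number in HepG2 cultures estimated from NanoLuc luminescence generated by metabolic reduction of a prosubstrate by living cells. The homogeneous, nonlytic format allowed repeated reads at 0, 8, 16, 24, 32 and 40 h of compound exposure.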

[12] = qHTS assay to identify small molecule HDAC inhibitors (AID 1259364); further: nearly all actives have a fitted effect of over 45% in size; further: potency means the concentration at half of the fitted maximal effect
How it was run: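 Homogeneous cell-based luminescent assay of endogenous class I/II HDAC activity; HCT-116 cells, 2 h compound exposure, 30 min HDAC-Glo development at RT.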

[13] = qHTS assay to identify small molecule antagonists of the sonic hedgehog signaling (Shh) pathway (AID 1259369; calls by dose curve; further: nearly all actives have a fitted effect of over 45% in size; further: potency means the concentration at half of the fitted maximal effect)
How it was run: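 Inhibition of Shh signalling is measured as reduced Gli1-response-element firefly luciferase output in an NIH/3T3-derived stable reporter clone stimulated with conditioned medium for 24hr.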

[14] = biological target: Estrogen receptor beta (Homo sapiens) (UniProt Q92731); experiment: qHTS assay to identify small molecule antagonists of the estrogen receptor beta (ER-beta) signaling pathway (AID 1259378; active means well fitted inhibition curve with a large enough effect in the signal ratio in the repeat runs, not every such curve was filed as active; the % refers to the signal ratio; further: potency means the concentration at half of the fitted maximal effect)
How it was run: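 ER-beta-UAS-bla HEK293T cells in 2% charcoal-stripped FBS medium treated with compound plus 1nM final 17-beta-estradiol for 16 hr at 37C. Beta-lactamase reporter read by FRET substrate fluorescence after 2 hours at room temperature.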

[15] = qHTS assay to identify small molecule agonists of the estrogen receptor beta (ER-beta) signaling pathway - cell viability counter screen (AID 1259380); further: nearly all actives have a fitted effect of over 30% in size; further: potency means the concentration at half of the fitted maximal effect
How it was run: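 Same-well viability counter screen. Cells: ER-beta-UAS-bla HEK293T, plated 6 hr before compound, in 2% charcoal-stripped FBS. Compound exposure 16 hr, 37C; viability by CellTiter-Glo luminescence after 30 min at room temperature.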

[16] = qHTS RealTime-Glo MT Cell Viability Assay in HEK293 cells - 8 hour (AID 1224887); further: nearly all actives have a fitted effect of over 50% in size; further: potency means the concentration at half of the fitted maximal effect
How it was run: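 Nonlytic bioluminescent viability monitoring. HEK293 at 600 cells/well with reagent; 5 h settle; compound transfer by pintool; plates held at 37 C and read at set time points.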

[17] = biological target: Estrogen receptor beta (Homo sapiens) (UniProt Q92731); experiment: qHTS assay to identify small molecule agonists of the estrogen receptor beta (ER-beta) signaling pathway (AID 1259377; active means well fitted activation curve with a large enough effect in the signal ratio in the repeat runs, not every such curve was filed as active; the % refers to the signal ratio)
How it was run: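 Measured by fluorescence intensity from a B/G FRET beta-lactamase substrate (2 h, room temperature) in ER-beta-UAS-bla HEK293T cells treated with DMSO-dissolved compounds for 16 hr at 37C and 5% CO2.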

[18] = A CellTox Green Cytotoxicity Assay to monitor cytotoxicity in HEK293 cells - 16 hour (AID 1224888); further: nearly all actives have a fitted effect of over 35% in size
How it was run: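 Cytotoxicity was tracked continuously in HEK293 cells by a DNA-binding dye excluded from viable cells. Compounds were transferred in DMSO 5 h after seeding; fluorescence was recorded at intervals up to 40 h.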

[19] = biological target: Androgen receptor (Homo sapiens) (UniProt P10275); experiment: qHTS assay to identify small molecule antagonists of the androgen receptor (AR) signaling pathway using the MDA cell line in the presence of 0.5 nM R1881 (AID 1259243); further: nearly all actives have a fitted effect of over 50% in size; further: potency means the concentration at half of the fitted maximal effect
How it was run: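 Steps: seed MDA-kb2 cells, incubate 5 hr at 37C; pin-transfer compounds in DMSO; add R1881 to 0.5 nM final; incubate 16 hr; add ONE-Glo, wait 30 min at room temperature; read luminescence.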

Measured: Potency

Chain of Estrogen receptor (Homo sapiens) (P03372 whole entry, looked up): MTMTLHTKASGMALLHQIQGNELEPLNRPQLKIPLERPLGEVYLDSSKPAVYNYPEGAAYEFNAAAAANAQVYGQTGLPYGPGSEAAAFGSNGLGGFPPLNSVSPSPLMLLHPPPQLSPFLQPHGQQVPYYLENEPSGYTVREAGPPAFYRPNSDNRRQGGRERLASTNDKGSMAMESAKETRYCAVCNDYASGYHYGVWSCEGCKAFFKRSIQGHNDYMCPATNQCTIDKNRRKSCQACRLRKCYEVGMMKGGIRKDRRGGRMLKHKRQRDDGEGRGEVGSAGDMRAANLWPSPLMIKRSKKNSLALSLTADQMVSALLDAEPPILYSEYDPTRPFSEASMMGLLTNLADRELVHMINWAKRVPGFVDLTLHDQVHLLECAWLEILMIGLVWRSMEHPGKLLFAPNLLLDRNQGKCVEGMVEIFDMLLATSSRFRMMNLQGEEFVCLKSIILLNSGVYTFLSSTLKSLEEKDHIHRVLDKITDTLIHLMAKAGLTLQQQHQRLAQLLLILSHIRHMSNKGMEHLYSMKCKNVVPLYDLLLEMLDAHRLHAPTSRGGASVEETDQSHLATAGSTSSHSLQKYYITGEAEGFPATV
Chain of Estrogen receptor beta (Homo sapiens) (Q92731 whole entry, looked up): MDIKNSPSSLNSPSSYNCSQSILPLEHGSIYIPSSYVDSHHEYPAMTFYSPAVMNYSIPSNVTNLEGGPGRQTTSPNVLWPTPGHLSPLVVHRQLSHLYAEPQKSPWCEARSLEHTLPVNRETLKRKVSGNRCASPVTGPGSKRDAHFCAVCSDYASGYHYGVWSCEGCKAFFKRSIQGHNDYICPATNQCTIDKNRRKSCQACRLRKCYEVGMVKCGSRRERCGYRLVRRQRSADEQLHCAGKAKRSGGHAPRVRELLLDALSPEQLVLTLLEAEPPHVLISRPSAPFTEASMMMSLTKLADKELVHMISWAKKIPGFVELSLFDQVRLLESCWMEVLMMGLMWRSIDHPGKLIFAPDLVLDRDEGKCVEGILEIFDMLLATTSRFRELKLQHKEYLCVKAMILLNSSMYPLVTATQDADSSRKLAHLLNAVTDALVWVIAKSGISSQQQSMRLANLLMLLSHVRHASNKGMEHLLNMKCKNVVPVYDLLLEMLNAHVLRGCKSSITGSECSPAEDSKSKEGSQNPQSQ
Chain of Androgen receptor (Homo sapiens) (P10275 whole entry, looked up): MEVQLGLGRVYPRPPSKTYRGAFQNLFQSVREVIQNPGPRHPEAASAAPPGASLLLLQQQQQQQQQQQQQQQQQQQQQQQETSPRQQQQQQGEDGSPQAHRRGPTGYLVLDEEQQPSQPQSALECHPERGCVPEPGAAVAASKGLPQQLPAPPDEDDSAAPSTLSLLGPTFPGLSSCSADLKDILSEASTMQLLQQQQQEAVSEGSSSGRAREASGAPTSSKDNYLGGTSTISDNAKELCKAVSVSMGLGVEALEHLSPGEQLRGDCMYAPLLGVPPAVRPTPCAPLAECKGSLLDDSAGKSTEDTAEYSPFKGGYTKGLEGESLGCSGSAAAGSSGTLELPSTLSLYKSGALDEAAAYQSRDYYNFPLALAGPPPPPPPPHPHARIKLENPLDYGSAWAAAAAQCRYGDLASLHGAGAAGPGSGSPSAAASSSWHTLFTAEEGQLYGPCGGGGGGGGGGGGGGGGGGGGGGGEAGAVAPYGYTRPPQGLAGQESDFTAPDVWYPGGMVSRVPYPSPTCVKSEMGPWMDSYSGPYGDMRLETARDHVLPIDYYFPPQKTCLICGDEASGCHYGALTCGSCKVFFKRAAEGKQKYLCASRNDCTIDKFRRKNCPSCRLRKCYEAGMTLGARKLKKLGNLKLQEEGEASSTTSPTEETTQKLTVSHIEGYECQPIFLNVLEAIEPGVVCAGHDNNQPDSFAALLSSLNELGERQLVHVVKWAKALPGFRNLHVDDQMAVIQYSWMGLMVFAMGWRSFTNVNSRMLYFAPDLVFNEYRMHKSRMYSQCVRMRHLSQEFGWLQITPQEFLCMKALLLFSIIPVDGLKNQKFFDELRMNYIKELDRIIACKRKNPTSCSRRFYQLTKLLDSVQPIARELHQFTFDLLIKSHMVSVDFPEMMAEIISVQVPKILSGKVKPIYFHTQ

c1ccc2occc2c1
inactive: [1] | [2] | [3] | [5] | [6] | [7] | [8] | [9] | [10]
active: [4] 68.6 µM

CCOC(=O)Cc1ccc(-c2ccccc2)cc1
inactive: [5]

CCCCCCCCCCCCN1CCCC1=O
active: [14] 48.6 µM | [15] 48.6 µM
inactive: [11] | [2] | [3] | [4] | [12] | [6] | [8] | [9] | [13]

O=C(O)[C@@H]1C[C@H](CP(=O)(O)O)CCN1
inactive: [5]

O=C(O)c1ccccc1[O-].O=C(O)c1ccccc1[O-].[Zn+2]
inactive: [5]

C=N[C@@H](C(=O)N[C@@H]1C(=O)N2[C@@H]1SC(C)(C)[C@@H]2C(=O)O)c1ccccc1
inactive: [5]

COc1cccc(-c2ccc(/C=C\CN3CCCCCC3)cc2Cl)c1
active: [16] 48.7 µM | [13] 10.8 µM
inactive: [11] | [2] | [12] | [6] | [9] | [17]

O=S(=O)(c1ccc(OCc2ccccc2)cc1)c1ccccc1O
active: [4] 27.3 µM
inactive: [18] | [11] | [1] | [2] | [3] | [12] | [6] | [7] | [9]

CCCCCCCCCCCCCCCCCCOCC(COP(=O)([O-])OCC[N+](C)(C)C)OC (stereo not given)
inactive: [5]

CN(C)CCc1c[nH]c2ccc(Cn3cncn3)cc12
inactive: [5]

C[N+]1(CCCCC[N+]2(C)CCCC2)CCCC1
inactive: [5]

C=COCCCC
not listed: [5] | [11] | [16]
inactive: all other assays above

COc1ccc(OC)c(N=Nc2c(O)ccc3ccccc23)c1
active: [3] 24.3 µM | [12] 27.3 µM | [6] 24.3 µM | [7] 13.7 µM | [8] 13.7 µM | [10] 24.3 µM | [15] 30.6 µM
inactive: [18] | [11] | [1] | [9] | [17] | [14]

O=C(Cl)c1ccc(Cl)cc1Cl
not listed: [2] | [5] | [7] | [11] | [14] | [15] | [18] | [19]
inactive: all other assays above

O[Si](c1ccccc1)(c1ccccc1)c1ccccc1
active: [19] 30.6 µM | [13] 12.2 µM | [15] 48.6 µM
not listed: [2] | [5] | [7] | [8] | [14] | [16]
inactive: all other assays above

c1ccc(-c2ccc(C(c3ccccc3)n3ccnc3)cc2)cc1 (stereo not given)
active: [15] 29.8 µM
not listed: [2] | [13] | [14] | [16] | [17] | [19]
inactive: all other assays above

O=C(N[C@H](CO)[C@H](O)c1ccc([N+](=O)[O-])cc1)C(Cl)Cl
not listed: [14] | [15] | [16] | [17] | [19]
inactive: all other assays above

CC(C)(C)c1ccc(OC2CCCCC2O)cc1 (stereo not given)
inactive: [11] | [1] | [2] | [3] | [12] | [6] | [7] | [9] | [17] | [10]
active: [13] 38.6 µM

C/C(=C(/CCO)SSCC1CCCO1)N(C=O)Cc1cnc(C)nc1N (stereo not given)
inactive: [5]

CCN(CC)c1ccc(C=O)cc1
not listed: [5] | [12] | [15] | [16] | [19]
inactive: all other assays above

CC(C)c1ccc2sc3ccccc3c(=O)c2c1
not listed: [5] | [6] | [9] | [12] | [15] | [16] | [19]
inactive: all other assays above

CCOC(=O)C1=NN(c2ccc(Cl)cc2Cl)C(C)(C(=O)OCC)C1 (stereo not given)
active: [19] 30.6 µM
not listed: [4] | [5] | [13] | [14] | [15] | [16]
inactive: all other assays above

CN=C(N)NCCC[C@H](N)C(=O)O
inactive: [5]

CC(C)(C)C1=CC(=O)C(C(C)(C)C)=CC1=O
inactive: [18] | [1] | [3] | [12] | [6] | [7] | [9] | [17] | [10]

CC(C)(c1ccc(Oc2ccc(N)cc2)cc1)c1ccc(Oc2ccc(N)cc2)cc1
active: [4] 61.1 µM | [10] 54.5 µM
not listed: [3] | [5] | [13] | [14] | [15] | [16] | [19]
inactive: all other assays above

Nc1ccc(N)c([N+](=O)[O-])c1
active: [7] 27.3 µM | [8] 21.7 µM | [13] 8.63 µM | [10] 54.5 µM

CS(=O)(=O)c1ccc([C@@H](CC2CCCC2)C(=O)Nc2cnccn2)cc1Cl
active: [7] 21.7 µM

O=C1Cc2ccccc2C1
inactive: [13]
